Screening data: PubChem BioAssay, The Scripps Research Institute Molecular Screening Center
MOR-DOR ag: OPRM1-OPRD1 heterodimerization agonism. P35372+P41143. cells, luminescence. activation, % at 9.3 µM. hit rate 0.3% among 340,000; in the data active = activation above about 18%;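 note: 0% = vehicle-treated cells and 100% = reference agonist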
Target sequence (P35372 whole entry, looked up): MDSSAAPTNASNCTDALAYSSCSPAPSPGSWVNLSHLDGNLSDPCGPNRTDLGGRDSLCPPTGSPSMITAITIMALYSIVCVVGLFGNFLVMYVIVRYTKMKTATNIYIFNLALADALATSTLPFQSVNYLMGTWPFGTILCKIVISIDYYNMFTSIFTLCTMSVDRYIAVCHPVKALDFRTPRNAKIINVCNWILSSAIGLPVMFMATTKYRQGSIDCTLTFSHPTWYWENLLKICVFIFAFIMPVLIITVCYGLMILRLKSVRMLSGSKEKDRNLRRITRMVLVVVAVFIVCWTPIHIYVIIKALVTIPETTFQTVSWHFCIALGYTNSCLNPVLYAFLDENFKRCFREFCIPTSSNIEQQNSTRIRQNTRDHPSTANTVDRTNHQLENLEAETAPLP
Target sequence (P41143 whole entry, looked up): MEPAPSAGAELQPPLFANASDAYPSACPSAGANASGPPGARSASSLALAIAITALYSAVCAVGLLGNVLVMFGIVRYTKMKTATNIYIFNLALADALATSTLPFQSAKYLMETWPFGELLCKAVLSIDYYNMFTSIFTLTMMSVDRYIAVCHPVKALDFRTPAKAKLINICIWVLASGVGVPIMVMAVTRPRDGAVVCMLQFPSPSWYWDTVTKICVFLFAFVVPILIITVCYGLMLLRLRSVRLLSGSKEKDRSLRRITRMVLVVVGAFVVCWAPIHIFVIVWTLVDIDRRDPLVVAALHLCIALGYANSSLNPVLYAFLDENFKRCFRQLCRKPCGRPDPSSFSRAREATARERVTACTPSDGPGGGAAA
OPRM1-OPRD1 inv: mu-delta opioid heterodimer inverse agonism | P35372+P41143 | cell-based MOR-DOR heterodimer luminescence | inhibition, % at 9.3 µM | hit rate 0.21% among 340,000 | AID 504357; in the data active = inhibition above about 22%, passing the limit was not always enough;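 note: 0% = cells with DMSO and 100% = wells without cells with DMSO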
HTR5A ag: HTR5A agonism, opioid heterodimer counter-screen. P47898. HTR5A agonist assay, luminescence, cell-based. activation, % at 9.3 µM. hit rate 0.61% among 340,000. AID 504692; in the data active = activation mostly above about 9.5%, no sharp cut-off; inactive = mostly below about 7.6%;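 note: 0% = cells with vehicle only and 100% = reference agonist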
MsrA inh: inhibitors of bovine MsrA. purified bovine MsrA, absorbance read-out. inhibition, % at 15.5 µM. hit rate 0.75% among 360,000; in the data active = inhibition above about 4.5%;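 note: 0% = vehicle wells with enzyme and 100% = reference inhibitor wells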
HTR5A inv ctr: HTR5A inverse agonism, opioid heterodimer counter-screen | HTR5A cell line, luminescence | inhibition, % at 9.3 µM | P47898 | hit rate 0.083% among 340,000 | AID 504634; in the data active = inhibition mostly above about 23%, no sharp cut-off; inactive = mostly below about 18%;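 note: 0% = cells with DMSO and 100% = no-cell wells with DMSO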
MsrA act: bovine methionine sulfoxide reductase A activation. activation, % at 10.6 µM. hit rate 0.3% among 360,000. purified bovine MsrA, absorbance read-out. AID 602163; in the data active = activation above about 7.5%;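 note: 0% = vehicle and 100% = reference activator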
* hit, by the source's call; / = no result shown. Most compounds without a hit are left out; they make up all but 1.9% or so of the library.

SMILES | MOR-DOR ag | OPRM1-OPRD1 inv | HTR5A ag | MsrA inh | HTR5A inv ctr | MsrA act
CCOc1ccc(-n2nnnc2SCC(=O)c2ccccc2)cc1 | 1 | -6 | 13* | 1 | 9 | 0
CNC(=S)N1CCn2cccc2C1c1ccc(F)cc1 (stereo not given) | 0 | -1 | 8.0* | -1 | -20 | -2
O=C(Cn1c(=O)n(-c2ccc(F)cc2)c(=O)c2sccc21)NC1CCCCC1 | -3 | 14 | 12* | -1 | 21 | -2
COc1ccccc1/C=C/C=N/NC(=O)c1ccco1 | -2 | 9 | 0 | 4.6* | -21 | -6
Cc1sc(-c2ccncc2)nc1OC(=O)c1ccc(F)cc1F | 1 | -7 | 9.8* | -1 | -26 | -1
Cc1ccc(Nc2nc(-c3ccc(S(=O)(=O)N4CCCC4)cc3)cs2)cc1C | 2 | -9 | 10* | / | 3 | -4
C=CCCC1CN(Cc2ccc(OC)cc2)S(=O)(=O)c2c(Oc3ccc(C)cc3)cccc2O1 (stereo not given) | / | / | / | 1 | / | /
N/C(=N\OC(=O)c1ccc(Cl)c(Cl)c1)c1ccccn1 | 5 | -25 | 14* | 0 | -3 | -2
CCC(=O)N1CCc2cc(S(=O)(=O)N3CCCCCC3)ccc21 | -5 | 26 | 13* | 0 | -9 | -6
O=C(c1ccc([N+](=O)[O-])o1)N1CCc2ccccc2C1 | 0 | -1 | -6 | 2 | 18 | 3
O=C(c1ccco1)N1CCN(C(=O)c2cc(-c3ccncc3)nc3ccc(Br)cc23)CC1 | 0 | 2 | 2 | 2 | 0 | -3
O=C(Nc1cccnc1)c1cc(-c2cccc(Br)c2)nc2ccccc12 | 10 | -51 | 13* | 3 | -7 | -6
O=C(N/N=C/c1c[nH]c2ccccc12)c1cc(-c2ccc(-c3ccccc3)cc2)n[nH]1 | 4 | -19 | 12* | 4 | -21 | -3
NNS(=O)(=O)c1ccc2c(c1)Cc1cc(S(=O)(=O)NN)ccc1-2 | -4 | 17 | 12* | 1 | -45 | -4
COCc1cc(C)nc2sc(C(=O)N3CCN(c4ccccc4)CC3)c(N)c12 | 1 | -7 | 2 | 0 | -5 | -13
Cc1ccc2c(c1)C(c1ccc(O)cc1)(c1ccc(O)cc1)C(=O)N2C | -1 | 7 | 10* | -1 | -28 | -9
O=C(NCCc1ccccc1Cl)[C@@H]1CCCN1C(=O)[C@@H](NS(=O)(=O)c1ccc(F)cc1F)C1CCCCC1 | / | / | / | 1 | / | /
OC1(C#Cc2c(-c3ccsc3)sc3ccccc23)CCCCC1 | / | / | / | 0 | / | /
O=C(Oc1ccc2c(-c3ccccc3)cc(=O)oc2c1)C1CCCCC1 | 3 | -12 | -1 | 19* | 4 | -5
C[C@@H]1ON(C)[C@H]2C[C@H]3c4[nH]c5cccc(Br)c5c4CCN3C(=O)[C@@H]12 | / | / | / | 0 | / | /
CC(/C=N/NC(=O)c1ccncc1)=C\c1ccccc1 | 0 | 3 | 1 | 5.2* | 14 | -8
COc1ccc(-c2ccc3c(n2)CCCN3S(=O)(=O)c2c(C)noc2C)cc1 | / | / | / | 1 | / | /
C=CCN(CC=C)Cc1c(O)ccc2c1oc(=O)c1ccccc12 | -8 | 45* | -8 | 3 | 32 | -8
COC(=O)[C@@H]1[C@@H](C#N)C2(c3ccccc3-c3ccccc32)N(c2ccc(Cl)cc2)N1C#N | 10 | -52 | 8.7* | 0 | -9 | -3
CCC(=O)c1ccc(OCC(O)CNC(C)c2ccccc2)cc1 (stereo not given) | 2 | -13 | 1 | 1 | -5 | -6
CC(C)N(CC(=O)Nc1ccc(Cl)cc1C(F)(F)F)C(=O)CCl | 1 | -4 | 12* | 1 | -30 | -16
COc1ccc(Cn2c(=S)[nH]c3cc(C(=O)NCc4cccnc4)ccc3c2=O)cc1 | -2 | 12 | 13* | 1 | -38 | -2
C[C@@H]1CNC(=O)c2c(C(=O)N(C)Cc3ccccc3)ncn21 | / | / | / | 1 | / | /
O=C(NNC(=O)c1cc2cc3ccccc3nc2s1)c1ccc(F)cc1 | 2 | -7 | 5 | 1 | -13 | -11
COc1ccc(-n2sc3ccc(F)cc3c2=O)cc1 | 1 | -5 | -2 | 0 | 6 | 12*
